MITF primary: MITF inhibitors, primary screen, biochemical, AlphaScreen, human; Microphthalmia-associated transcription factor (Homo sapiens), O75030; AlphaScreen MITF homodimerization, bead proximity signal; inhibition, % at 2.6 µM; actives 0.91% (n = 650,000); AID 1259374, 2018; in the data active means inhibition above about 50%;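 further: 0% = vehicle wells with protein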
FBW7 act: FBW7 E3 ligase activators, primary screen, biochemical, AlphaScreen, human; F-box/WD repeat-containing protein 7 (Homo sapiens), Q969H0; AlphaScreen FBW7–phospho-cyclin E peptide binding, activator screen; normalized activity (activation), % at 26.1 µM; actives 0.13% (n = 650,000); in the data active means normalized activity above about 1.9%;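 further: purified mutant Fbw7 with reduced substrate affinity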
GPR151 activ: activators of human GPR151, primary screen, cell-based, PathHunter beta-arrestin, luminescence. AID 1508602, 2020. actives 1% (n = 650,000). activation, % at 11.2 µM. PathHunter beta-arrestin GPR151 cells; in the data active means activation above about 4.9%;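 further: 0% = median of compound wells and 100% = cells with positive control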
Target sequence (Q8TDV0 whole entry, looked up): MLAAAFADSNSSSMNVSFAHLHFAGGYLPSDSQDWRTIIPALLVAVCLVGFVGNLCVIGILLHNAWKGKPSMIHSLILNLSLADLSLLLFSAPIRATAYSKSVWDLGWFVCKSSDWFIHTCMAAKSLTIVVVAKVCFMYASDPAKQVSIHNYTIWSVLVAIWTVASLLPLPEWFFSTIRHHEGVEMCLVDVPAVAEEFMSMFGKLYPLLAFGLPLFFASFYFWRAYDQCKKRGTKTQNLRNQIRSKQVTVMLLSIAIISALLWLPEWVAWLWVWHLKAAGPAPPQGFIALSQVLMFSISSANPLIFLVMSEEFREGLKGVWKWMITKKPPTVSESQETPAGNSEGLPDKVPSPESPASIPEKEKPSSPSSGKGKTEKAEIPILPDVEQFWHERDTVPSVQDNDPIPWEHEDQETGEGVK
TEAD-YAP block: TEAD-YAP interaction inhibition, primary screen, TEAD-YAP interaction inhibitor project, luminescence, HEK-TIYL cells; actives 1.4% (n = 640,000); AID 1259422, 2018; inhibition, % at 9.12 µM; TEAD-Gal4/YAP UAS-luciferase luminescence; in the data active means inhibition above about 32%;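 further: 0% = median of test compound wells and 100% = reference inhibitor wells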
GPR151 confirm: GPR151 activators, triplicate retest, confirmation, cell-based, PathHunter beta-arrestin, luminescence; shares compounds with GPR151 activ; GPR151 PathHunter beta-arrestin cells, 90 min; % of EA-reagent control over plate median; activation, % at 11.2 µM; 6,700 tested, under 10 active; AID 1508609, 2020;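 active means mean percent activation across replicates above the confirmation screen cutoff of 4.91%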
GPR119 counter: GPR119 activators in beta-arrestin cells, counter-screen for GPR151 activator project, cell-based, PathHunter beta-arrestin, luminescence, triplicate. shares compounds with GPR151 activ. 90 min; 0 = compound-well median, 100 = enzyme-acceptor control. activation, % at 11.2 µM. actives 0.3% (n = 6,700). AID 1508611, 2020;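 active means mean percent activation in the counterscreen above 29.09%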;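 further: counterscreen on off-target GPR119 to flag nonselective hits from the GPR151 activator screen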
* hit, by the source's call; ! = not confirmed by another sample. This is a sample that favours compounds with a hit; in the whole collection about 3.5% have one here.

Screening CCc1ccccc1NC(=O)CCC(=O)OCC(=O)c1ccc(Cl)cc1 returned MITF primary 10, FBW7 act 0, GPR151 activ 8.7*, TEAD-YAP block 11, GPR151 confirm 0 and GPR119 counter -6.
For Cc1cc(/C=N/n2cnnc2)c(C)n1-c1ccc(Cl)cc1Cl the results were MITF primary 2, FBW7 act 0, GPR151 activ 5.3*, TEAD-YAP block 6, GPR151 confirm 0 and GPR119 counter -1.
COc1cc(/C=N/O)cc(Cl)c1OS(=O)(=O)c1ccc(C)cc1 was read as MITF primary -7, FBW7 act 0, GPR151 activ 4.9*, TEAD-YAP block -15, GPR151 confirm -1 and GPR119 counter -15.
O=C(CCC1=NS(=O)(=O)c2ccccc2N1)Nc1ccccc1 was read as MITF primary 5, FBW7 act 0, GPR151 activ 6.2*, TEAD-YAP block 4, GPR151 confirm 0 and GPR119 counter -4.
CCCCOC(=O)C1=C(C)OC23OC(N)=C(C#N)C12C(=O)c1ccccc13 (configuration not stated) was read as MITF primary -2, FBW7 act 0, GPR151 activ 0 and TEAD-YAP block 2.
`CCN1CCN(C(c2ccccc2)c2nnnn2C2CCCC2)CC1` (configuration not stated) gave MITF primary 3, FBW7 act 0, GPR151 activ -1 and TEAD-YAP block -16.
CS(=O)(=O)c1ccc2nc(NC(=O)c3cc(=O)c4ccccc4o3)sc2c1 was read as MITF primary 10, FBW7 act 0, GPR151 activ -1 and TEAD-YAP block 9.
`CCOC(=O)c1sc2nc(SCC#N)n(Cc3ccc(C)cc3)c(=O)c2c1C` gave MITF primary -19, FBW7 act 0, GPR151 activ -1 and TEAD-YAP block -4.
COc1ccc(N2C(=O)c3ccccc3NC2c2cccc([N+](=O)[O-])c2)cc1 (configuration not stated) was read as MITF primary 17, FBW7 act 1, GPR151 activ -1 and TEAD-YAP block -23.
`CCn1c(=NC(=O)c2ccco2)sc2cc3c(cc21)OCCO3` gave MITF primary 3, FBW7 act 1, GPR151 activ 5.7*, TEAD-YAP block -32, GPR151 confirm -1 and GPR119 counter -8.
For COc1ccc(CC(=O)Nc2ccc(N(C)C)c3ccccc23)cc1 the results were MITF primary 16, FBW7 act 0, GPR151 activ 5.6*, TEAD-YAP block -1, GPR151 confirm 1 and GPR119 counter -3.
`Cc1nc2c(SCc3ccccn3)nnc(-c3ccccc3)c2s1` gave MITF primary -4, FBW7 act 0, GPR151 activ 2 and TEAD-YAP block -2.
Cc1ccc(S(=O)(=O)Nc2nc(C)c(NC(=O)OCCNC(=O)COc3ccc(Cl)cc3Cl)s2)cc1 was read as MITF primary 0, FBW7 act 0, GPR151 activ 0 and TEAD-YAP block -8.
COCCCNc1ncnc2ccc(Br)cc12 was read as MITF primary 2, FBW7 act 0, GPR151 activ 1 and TEAD-YAP block 29.
COc1cc(Nc2nc(NCCCN3CCCC3=O)c3ncn(C(C)C)c3n2)cc(OC)c1OC was read as MITF primary -3, FBW7 act 0, GPR151 activ 13*, TEAD-YAP block 7, GPR151 confirm 1 and GPR119 counter 0.
`Cc1ccc2[nH]c(=O)c(CN(CC3COCCO3)S(=O)(=O)c3ccc(F)cc3)cc2c1` (configuration not stated) gave MITF primary 11, FBW7 act 0, GPR151 activ 5.3*, TEAD-YAP block -12, GPR151 confirm -1 and GPR119 counter 0.
O=C(O)C1CCC(N2C(=O)c3cccc([N+](=O)[O-])c3C2=O)CC1 (configuration not stated) was read as MITF primary -5, FBW7 act 0, GPR151 activ 5.2*, TEAD-YAP block 4, GPR151 confirm -1 and GPR119 counter -1.
